The record followed here is PubChem BioAssay (NCI).

The panel holds about 79,000 compounds, 15% with a hit somewhere; the sample as a whole holds those more often. Values without a mark were called inactive. Activity calls are given as the source filed them. Cut-off read from the data, not from the text of the source: active = growth inhibition above about 70%; inactive = the rest.

The nature of test [1]: NCI Yeast Anticancer Drug Screen. Data for the rad50 strain (AID 155).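 Note: 0% = growth of vehicle-only cultures of the same strain.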 The conditions noted are these: S. cerevisiae rad50 strain growth inhibition; at 50.0 µM; stronger effect = higher value. A digest of the protocol:
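DNA repair mutant yeast, compound exposure, growth read-out; inhibition is taken relative to vehicle.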

Test [2] in a line: NCI Yeast Anticancer Drug Screen. Data for the mec2-1 strain (AID 157). Conditions: S. cerevisiae mec2-1 strain, at 50.0 µM, stronger effect = higher value. A digest of the protocol:
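Growth inhibition is read against vehicle-treated controls after compound exposure of the mec2-1 yeast strain, which is defective in DNA damage repair or cell cycle control.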

Test [3] is described as follows: NCI Yeast Anticancer Drug Screen. Data for the sgs1 mgt1 strain (AID 161).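 Note: 0% = growth of cultures given vehicle only.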 Conditions: S. cerevisiae sgs1 mgt1 strain, at 50.0 µM, stronger effect = higher value. Summed up: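 Compounds are added to genetically altered yeast, and growth is compared with cultures given vehicle alone to give percent inhibition.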
Test [4] can be described thus: NCI Yeast Anticancer Drug Screen. Data for the cln2 rad14 strain (AID 165).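 Note: 0% = growth equal to vehicle treated cultures.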 Conditions: S. cerevisiae cln2 rad14 strain, at 50.0 µM, stronger effect = higher value. A digest of the protocol: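 Growth inhibition, relative to vehicle-treated controls, is the read-out. The test organism is a yeast strain with defined genetic alterations, cln2 rad14.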
Test [5] is described as follows: NCI Yeast Anticancer Drug Screen. Data for the bub3 strain (AID 167). The conditions noted are these: S. cerevisiae bub3 mutant strain, at 50.0 µM, stronger effect = higher value. Summed up: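 In this screen, a yeast mutant lacking normal mitotic checkpoint function is challenged with compound. Relative growth versus vehicle gives the inhibition value.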
Test [6] is described as follows: NCI Yeast Anticancer Drug Screen. Data for the mlh1 rad18 strain (AID 175). The conditions noted are these: S. cerevisiae mlh1 rad18 strain growth inhibition; at 50.0 µM; stronger effect = higher value. A digest of the protocol:
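Cells of a genetically altered yeast strain, deficient in DNA damage repair, were treated with compound. Their growth was then compared with that of vehicle-treated cultures to give inhibition.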

`CC12CC(O)C(C=C1c1ccccc1)C2(C)C` (stereo unspecified): the growth inhibition in test [1] was -7.55%; in test [2] it was -0.95%; in test [3], 0.85%; in test [4], -14%; in test [5], -13.1%; in test [6] it was 1.45%.

Turning to `CC(=O)c1ccccc1C`, the growth inhibition in test [1] is -32.6%; in test [2], -69.5%; in test [3], -43.7%; in test [4], -1.25%; in test [5] it was -38.1%; in test [6], -22.3%.

Take `CC1=CC(C)(C)Nc2ccccc2N1`: the growth inhibition was -7.1% in test [1]; -4.85% in test [2]; -8.8% in test [3]; 14.2% in test [4]; -3% in test [5]; 1.45% in test [6].

As for `C=C[C@]1(C)C[C@@H](OC(=O)CO)[C@@]2(C)[C@H](C)CC[C@]3(CCC(=O)[C@H]32)[C@@H](C)[C@@H]1O`, the growth inhibition is -28.6% in test [1]; -23.3% in test [2]; 14.3% in test [3]; 30.2% in test [4]; -49.4% in test [5]; -2.15% in test [6].

Consider `CC(=O)OCCc1ccccc1C#N`, for which the growth inhibition in test [1] was 7.35%; in test [2] it was 9.05%; in test [3], 9.3%; in test [4] it was -11.1%; in test [5], -4.25%; in test [6], 11.9%.

For `CCC(CC)(CC#N)C1CCCCC1`, the growth inhibition was -0.8% in test [1]; -0.35% in test [2]; -0.6% in test [3]; -13.8% in test [4]; -3.15% in test [5]; -8.2% in test [6].

`O=C1OC(=O)C2CCC12` (stereo unspecified): the growth inhibition in test [1] was 14%; in test [2], -9.5%; in test [3], 3.5%; in test [4], 2.5%; in test [5] it was 12.5%; in test [6], 17.6%.

Consider `CC(C)(CC(O)C#N)/[N+]([O-])=[N+](\[O-])C(C)(C)CC(O)C#N` (stereo unspecified), for which the growth inhibition is 3.75% in test [1]; 5.15% in test [2]; 34.1% in test [3]; -4.15% in test [4]; 13.2% in test [5]; -27.8% in test [6].

Turning to `c1csc(-c2nn3c(C45CC6CC(CC(C6)C4)C5)nnc3s2)c1`, the growth inhibition was 10.9% in test [1]; -15.3% in test [2]; -20.1% in test [3]; -11.3% in test [4]; 2.3% in test [5]; -12.8% in test [6].

For the compound `O=C1CCCC2=C1CC1=C(CCCC1=O)N2c1ccccc1C(=O)O`, the growth inhibition in test [1] was -25.2%; in test [2], -20.8%; in test [3] it was -23.8%; in test [4], -5%; in test [5], -21.9%; in test [6], -36.3%.

On to `C/C(Cl)=N\OC(=O)Nc1ccc([N+](=O)[O-])cc1`, for which the growth inhibition was 34.2% in test [1]; 80.2% (active) in test [2]; 85.8% (active) in test [3]; 66.8% in test [4]; 87.2% (active) in test [5]; 43.4% in test [6].

`CC1=N/C(=C/c2ccc3c(c2)OCO3)C(=O)O1`: the growth inhibition is 5.05% in test [1]; 6.1% in test [2]; 6.05% in test [3]; -24.9% in test [4]; -4.6% in test [5]; 14% in test [6].

In the case of `CCC/C(=N/NC(=O)C(N)=O)C(CC)C(=O)CCC(=O)N(Cc1ccccc1)Cc1ccccc1` (stereo unspecified), the growth inhibition is -17.6% in test [1]; -15.6% in test [2]; -26.6% in test [3]; 10.8% in test [4]; -10.4% in test [5]; -21.3% in test [6].

Take `CC1(C)C(=NNc2ccccc2)C(C)(C)C1=NNc1ccccc1`: the growth inhibition is 14.8% in test [1]; 63% in test [2]; 15.5% in test [3]; 79.9% (active) in test [4]; 96.2% (active) in test [5]; 33% in test [6].

Take `O/N=C/c1ccc(Cc2ccccc2)o1`: the growth inhibition in test [1] was 15.7%; in test [2], 19.6%; in test [3], 11.2%; in test [4], -18.8%; in test [5], -11.3%; in test [6], 25.9%.

As to `COc1ccc(C(CC(=O)O)c2ccccc2)cc1` (stereo unspecified), the growth inhibition was -31.4% in test [1]; -42.6% in test [2]; -2.55% in test [3]; -14.4% in test [4]; -29.8% in test [5]; -28.6% in test [6].

Consider `Cc1cccc(N2CCN(S(C)(=O)=O)CC2)c1`, for which the growth inhibition in test [1] is 16.6%; in test [2] it was 6.85%; in test [3] it was 0.3%; in test [4] it was 18.4%; in test [5], 6.75%; in test [6] it was 5%.

For `O=C(O)C1=C/C(=C\C=[N+]2c3cc(O)c(OC4OC(CO)C(O)C(O)C4O)cc3CC2C(=O)[O-])CC(C(=O)O)N1` (stereo unspecified), the growth inhibition in test [1] is -10.4%; in test [2] it was -3.75%; in test [3], 12.2%; in test [4] it was -26.1%; in test [5], 5.8%; in test [6], 6%.

Regarding `CCCCCCCSSCCCCCCC`, the growth inhibition in test [1] was -9.85%; in test [2], -26.1%; in test [3], -3.55%; in test [4], 11.9%; in test [5] it was -16%; in test [6], -0.4%.

As for `CCOC(=O)c1c(N=P(c2ccccc2)(c2ccccc2)c2ccccc2)nnc(-c2ccccc2)c1-c1ccccc1`, the growth inhibition in test [1] was -36.4%; in test [2], -15.4%; in test [3] it was 10.9%; in test [4], 1.85%; in test [5], -6.55%; in test [6], 6.5%.

As for `COc1cccc(NC(=O)CC(=O)N2N=C(N(CCC#N)c3ccc(Cl)cc3)CC2c2ccccc2)c1` (stereo unspecified), the growth inhibition in test [1] was 19.1%; in test [2] it was -4.2%; in test [3] it was 19.1%; in test [4] it was 8.9%; in test [5], -0.15%; in test [6], -0.75%.
